Experimental data reported in PubChem BioAssay AID1159580 (chemical genetic matrix, 2015).
About 2,000 (36%) of roughly 5,500 compounds were called active. Roughly 18% stayed inconclusive and do not appear here. Cut-off read from the data, not from the text of the source: active = normalized growth mostly below about 0.91 (no sharp cut-off); inconclusive = no clear call, values can overlap the other calls; inactive = mostly above about 0.92. The list shows a part of the results.

Experiment: chemical genetic growth profiling, strain panel (AID 1159580);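 note: tested at 20 µM; growth read once vehicle control cultures reached saturation at 30 °C; 1 = growth at the plate median or of vehicle wells; lower values mean less growth of the strain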
Details: growth OD
[1] = S. cerevisiae deletion strains, locus YBR229C, strain ROT2, active compounds read low
[2] = S. cerevisiae deletion strains, locus YDL101C, strain DUN1, active compounds read low
[3] = S. cerevisiae deletion strains, locus YJR043C, strain POL32, active compounds read low
[4] = S. cerevisiae deletion strains, locus YJR075W, strain HOC1, active compounds read low
[5] = S. cerevisiae deletion strains, locus YLR039C, strain RIC1, active compounds read low
[6] = S. cerevisiae deletion strains, locus YLR262C, strain YPT6, active compounds read low
[7] = S. cerevisiae deletion strains, locus YMR263W, strain SAP30, active compounds read low
[8] = S. cerevisiae deletion strains, locus YMR307W, strain GAS1, active compounds read low
[9] = S. cerevisiae deletion strains, locus YNL153C, strain GIM3, active compounds read low
[10] = S. cerevisiae deletion strains, locus YPL055C, strain LGE1, active compounds read low
[11] = S. cerevisiae deletion strains, locus YPL241C, strain CIN2, active compounds read low

Measured: normalized growth

CC12CCC(O)CC1CCC1C2[C@H](O)CC2(C)C(C3=CC(=O)OC3)CCC12O (some centres not stated)
inactive: S. cerevisiae deletion strains, locus YBR021W, strain FUR4, active compounds read low 1.02 | [1] 1.03 | S. cerevisiae deletion strains, locus YCL029C, strain bik1, active compounds read low 1.01 | S. cerevisiae deletion strains, locus YDL035C, strain GPR1, active compounds read low 1.07 | S. cerevisiae deletion strains, locus YDL074C, strain BRE1, active compounds read low 1.08 | [2] 1.02 | S. cerevisiae deletion strains, locus YDL185W, strain tfp1, active compounds read low 0.995 | S. cerevisiae deletion strains, locus YDL192W, strain arf1, active compounds read low 1.01 | S. cerevisiae deletion strains, locus YDR101C, strain arx1, active compounds read low 1.02 | S. cerevisiae deletion strains, locus YDR162C, strain NBP2, active compounds read low 1.03 | S. cerevisiae deletion strains, locus YDR318W, strain mcm21, active compounds read low 0.998 | S. cerevisiae deletion strains, locus YDR388W, active compounds read low 0.983 | S. cerevisiae deletion strains, locus YDR502C, strain sam2, active compounds read low 1 | S. cerevisiae deletion strains, locus YER110C, active compounds read low 0.988 | S. cerevisiae deletion strains, locus YER155C, strain BEM2, active compounds read low 1.01 | S. cerevisiae deletion strains, locus YER167W, strain BCK2, active compounds read low 1.04 | S. cerevisiae deletion strains, locus YGL078C, strain dbp3, active compounds read low 1 | S. cerevisiae deletion strains, locus YGL086W, strain mad1, active compounds read low 0.992 | S. cerevisiae deletion strains, locus YGL248W, strain PDE1, active compounds read low 1.02 | S. cerevisiae deletion strains, locus YGR135W, strain pre9, active compounds read low 0.976 | S. cerevisiae deletion strains, locus YGR252W, strain gcn5, active compounds read low 0.954 | S. cerevisiae deletion strains, locus YHR079C, strain IRE1 (second series), active compounds read low 0.992 | S. cerevisiae deletion strains, locus YHR094C, strain hxt1, active compounds read low 0.984 | S. cerevisiae deletion strains, locus YHR129C, strain ARP1, active compounds read low 1.02 | S. cerevisiae deletion strains, locus YHR200W, strain rpn10, active compounds read low 0.999 | S. cerevisiae deletion strains, locus YIL066C, strain RNR3, active compounds read low 1.04 | S. cerevisiae deletion strains, locus YIL073C, strain SPO22, active compounds read low 1.06 | S. cerevisiae deletion strains, locus YIL125W, strain kgd1, active compounds read low 0.996 | S. cerevisiae deletion strains, locus YIR030C, strain dcg1, active compounds read low 0.986 | S. cerevisiae deletion strains, locus YJL095W, strain BCK1, active compounds read low 1.03 | S. cerevisiae deletion strains, locus YJL134W, strain LCB3, active compounds read low 1.01 | S. cerevisiae deletion strains, locus YJL168C, strain set2, active compounds read low 0.992 | S. cerevisiae deletion strains, locus YJL187C, strain SWE1 (second series), active compounds read low 1.01 | [3] 1.06 | [4] 1.03 | S. cerevisiae deletion strains, locus YKL009W, strain mrt4, active compounds read low 1.06 | S. cerevisiae deletion strains, locus YKL068W, active compounds read low 1 | S. cerevisiae deletion strains, locus YKL085W, strain MDH1 (second series), active compounds read low 1 | S. cerevisiae deletion strains, locus YKL085W, strain MDH1, active compounds read low 1 | S. cerevisiae deletion strains, locus YKL190W, strain CNB1, active compounds read low 1.02 | S. cerevisiae deletion strains, locus YKR001C, strain vps1, active compounds read low 1.01 | [5] 1.1 | S. cerevisiae deletion strains, locus YLR058C, strain SHM2, active compounds read low 1.03 | S. cerevisiae deletion strains, locus YLR102C, strain apc9, active compounds read low 0.994 | [6] 1.16 | S. cerevisiae deletion strains, locus YLR268W, strain sec22, active compounds read low 1.01 | S. cerevisiae deletion strains, locus YLR371W, strain rom2, active compounds read low 0.991 | S. cerevisiae deletion strains, locus YLR418C, strain cdc73, active compounds read low 0.957 | S. cerevisiae deletion strains, locus YML016C, strain PPZ1, active compounds read low 1.02 | S. cerevisiae deletion strains, locus YML032C, strain rad52, active compounds read low 1 | S. cerevisiae deletion strains, locus YML124C, strain tub3, active compounds read low 1 | S. cerevisiae deletion strains, locus YMR078C, strain ctf18, active compounds read low 1 | S. cerevisiae deletion strains, locus YMR223W, strain ubp8, active compounds read low 0.983 | [7] 1.02 | [8] 1.08 | S. cerevisiae deletion strains, locus YNL067W, strain RPL9B, active compounds read low 1.01 | [9] 1.03 | S. cerevisiae deletion strains, locus YNL233W, strain BNI4, active compounds read low 1.03 | S. cerevisiae deletion strains, locus YNL250W, strain rad50, active compounds read low 0.986 | S. cerevisiae deletion strains, locus YNL271C, strain bni1, active compounds read low 0.995 | S. cerevisiae deletion strains, locus YNL298W, strain CLA4, active compounds read low 1.02 | S. cerevisiae deletion strains, locus YNL307C, strain MCK1, active compounds read low 0.987 | S. cerevisiae deletion strains, locus YNR052C, strain pop2, active compounds read low 0.991 | S. cerevisiae deletion strains, locus YOL012C, strain htz1 0.714 | S. cerevisiae deletion strains, locus YOL147C, strain pex11, active compounds read low 0.991 | S. cerevisiae deletion strains, locus YOR061W, strain CKA2, active compounds read low 1.06 | S. cerevisiae deletion strains, locus YOR069W, strain VPS5, active compounds read low 1.01 | S. cerevisiae deletion strains, locus YOR136W, strain idh2, active compounds read low 1.01 | S. cerevisiae deletion strains, locus YOR144C, strain elg1, active compounds read low 0.998 | S. cerevisiae deletion strains, locus YOR184W, strain ser1, active compounds read low 1.05 | S. cerevisiae deletion strains, locus YOR316C, strain cot1, active compounds read low 0.995 | [10] 1.07 | [11] 1.01 | S. cerevisiae deletion strains, locus YPR119W, strain clb2, active compounds read low 0.994 | S. cerevisiae deletion strains, locus YPR141C, strain kar3, active compounds read low 0.982 | S. cerevisiae deletion strains, locus YPR163C, strain tif3, active compounds read low 0.998 | S. cerevisiae deletion strains, locus YPR167C, strain met16, active compounds read low 0.993 | S. cerevisiae deletion strains, strain wtn01, active compounds read low 1.01

CCOC(CN(c1ccc(F)cc1)S(=O)(=O)c1ccc(F)cc1F)OCC
inactive: S. cerevisiae deletion strains, locus YAL013W, strain DEP1, active compounds read low 1 | [1] 1 | S. cerevisiae deletion strains, locus YCL061C, strain MRC1, active compounds read low 1.01 | [2] 0.98 | S. cerevisiae deletion strains, locus YDL134C, strain PPH21, active compounds read low 1.01 | S. cerevisiae deletion strains, locus YDR150W, strain NUM1, active compounds read low 0.957 | S. cerevisiae deletion strains, locus YEL061C, strain CIN8, active compounds read low 0.986 | S. cerevisiae deletion strains, locus YGR078C, strain PAC10, active compounds read low 0.997 | S. cerevisiae deletion strains, locus YHR030C, strain SLT2, active compounds read low 0.936 | S. cerevisiae deletion strains, locus YHR087W, strain rtc3, active compounds read low 1.03 | [3] 0.989 | [4] 0.981 | [5] 0.96 | S. cerevisiae deletion strains, locus YLR058C, strain SHM2 (second series), active compounds read low 0.996 | S. cerevisiae deletion strains, locus YLR085C, strain ARP6, active compounds read low 1.01 | [6] 0.935 | S. cerevisiae deletion strains, locus YML094W, strain GIM5, active compounds read low 0.999 | S. cerevisiae deletion strains, locus YMR219W, strain ESC1, active compounds read low 0.994 | [7] 0.987 | [8] 0.731 | [9] 1.01 | S. cerevisiae deletion strains, locus YNL298W, strain CLA4 (second series), active compounds read low 1.01 | S. cerevisiae deletion strains, locus YNL322C, strain KRE1, active compounds read low 0.995 | S. cerevisiae deletion strains, locus YNR030W, strain Alg12, active compounds read low 0.993 | S. cerevisiae deletion strains, locus YOL006C, strain TOP1, active compounds read low 1.03 | [10] 1.04 | [11] 1 | S. cerevisiae deletion strains, locus YPR135W, strain CTF4, active compounds read low 1.02 | S. cerevisiae strains, strain wild type, active compounds read low 0.991
